Experimental data as given in PubChem BioAssay AID504558 (Broad Institute, 2011).
The campaign covered roughly 350,000 compounds. About 2,400 (0.69%) were called active. Shown is part of a subset that was picked to be rich in actives. Values without a mark were called inactive. Cut-off read from the data, not from the text of the source: active = inhibition above about 41%; inconclusive = no clear call, values can overlap the other calls; inactive = below that.

Test: EBV LMP1-driven NF-kappaB luciferase reporter inhibitors, primary screen, cell-based, luminescence, single point (AID 504558);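 note: 0% = neutral control wells and 100% = reference inhibitor control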
Settings: LMP1-induced NF-kappaB luciferase reporter cells, at 12.5 µM, hits give high values

| SMILES | inhibition |
| --- | --- |
| Cc1cccc(S(=O)(=O)N(C)C[C@H]2OCc3cnnn3CCCC(=O)N([C@@H](C)CO)C[C@H]2C)c1 | 2.93% |
| Cc1cc(=O)cc(C)[nH]1 | -6.47% |
| CC(C)c1cc(C(=O)N(C)C2CCCN(Cc3ccccc3F)C2)n(C)n1 (configuration not stated) | 3.75% |
| COc1ccc(CC(=O)Nc2sc(Cc3ccccc3)c(C)c2C(N)=O)cc1 | 0.44% |
| COc1ccc(-c2cnc3c(c2)C(=O)N([C@H](C)CO)C[C@@H](C)[C@H](CN(C)Cc2ccccc2)O3)cc1 | -7.99% |
| O=C(CSCc1ccccc1)N1CCc2ccccc21 | -29.9% |
| CNC(=O)c1csc(-c2ccccc2)n1 | 6.33% |
| COc1cccc(NC(=S)N(Cc2ccc(C)cc2)Cc2ccccn2)c1 | -9.16% |
| Cc1ccn2cc(C(=O)NC3CCN(Cc4ccccc4)CC3)nc2c1 | 5.73% |
| Cc1ccccc1NC(=O)Cc1nc(COC(=O)CNC(=O)c2ccc(Cl)cc2Cl)cs1 | -5.79% |
| CC(C)C(C)NC(=O)COc1nc2ccccc2nc1N(C)C1CCCCC1 (configuration not stated) | -16% |
| CCc1nc2c(=O)[nH]cnc2o1 | 1.63% |
| CCOc1ccc(-c2cc(C(=O)N/N=C/c3ccc(O)cc3)c3ccccc3n2)cc1 | 58.2% (active) |
| CC1c2nc3ccccc3n2C(CC(=O)NCCCN2CCOCC2)C(=O)N1Cc1ccccc1 (configuration not stated) | 0.985% |
| COc1ccc(NS(=O)(=O)c2ccc(NC(=S)NC(=O)/C=C/c3ccc(C)cc3)cc2)nn1 | -1.1% |
| C[C@H]1Cn2cnc(C(=O)N[C@@H](Cc3c[nH]c4ccccc34)C(=O)OC(C)(C)C)c2C(=O)N1 | -25.3% |

| SMILES | inhibition |
| --- | --- |
| O[C@H]1C[C@H](c2ccc(Cl)cc2)N(Cc2cccs2)C[C@@H]1n1cc(C2CC2)nn1 | 1.65% |
| CN(C)C(CNC(=O)c1cccc(S(=O)(=O)N2CCc3ccccc3C2)c1)c1ccccc1 (configuration not stated) | -16.9% |
| Cc1cccc(C)c1NC(=S)N1CCCCCC1 | 23.1% |
| O=C(Nc1nnc(-c2ccccc2F)s1)c1ccccc1F | -3.53% |
| CC(=O)N1c2ccc(S(=O)(=O)N3CCC(C(=O)N4CCN(c5ccccc5)CC4)CC3)cc2CC1C (configuration not stated) | 4.09% |
| CN(c1ccc2nc3ccccc3c(=O)n2n1)C1CCCCC1 | 76% (active) |
| O=C(Nc1ccc(C(=O)N2CCOCC2)cc1)Nc1cccc(C(F)(F)F)c1 | 65.4% (active) |
| OCCCNc1nccc(-c2cc(Nc3cccc(Cl)c3)ncn2)n1 | 88.6% (active) |
| Cc1ccc(S(=O)(=O)/N=C2\C=C(NS(=O)(=O)c3ccc(C)cc3)C(=O)c3ccccc32)cc1 | -0.482% |
| O=C(COC(=O)c1ccc(S(=O)(=O)N2CCCCCC2)cc1)Nc1ccccc1C(F)(F)F | -10.6% |
| COc1ccc(-c2nc(-c3ccccc3)no2)c(OC)c1 | 67.3% (active) |
| CCCCCOC(=O)c1ccc(N2C(=O)C3C4C=CC(C4)C3C2=O)cc1 (configuration not stated) | 0.71% |
| COc1ccc(C(=O)OCC(=O)Nc2cc(C)on2)cc1F | -6.31% |
| COc1ccc(NC(=O)CN2C(=O)NC(C)(c3ccccc3)C2=O)cn1 (configuration not stated) | 4.57% |
| O=C(OCc1ccccc1)N1CCC2CC1c1ccc(-c3ccc4c(c3)OCO4)cc12 (configuration not stated) | -5.51% |
| Cc1cc(N/N=C\c2ccc(Br)cc2)nc(-n2nc(C)cc2C)n1 | 47.1% (active) |
